KB-3-1 tox: KB-3-1 parental cell cytotoxicity; Potency, µM (series often up to 46.1 µM), hits mostly cytotoxic; 1.4% of 400,000 active; KB-3-1 viability, CellTiter-Glo ATP luminescence, 72 h; further: on the % scale 0 is the no-effect control and ±100 the full control effect; nearly all actives have a fitted effect of over 60% in size
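Parental KB-3-1 adenocarcinoma cells in phenol-red-free DMEM with 10% FBS were pin-treated with compounds at several concentrations, incubated 72 h at 37 °C, and viability read by CellTiter-Glo luminescence; concentration-effect curves were fitted after normalization.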
KB-V1 cytotox: kills drug-selected multidrug resistant KB-V1 cells; KB-V1 MDR cells viability, CellTiter-Glo, 72 h; Potency, µM (top dose mostly 46.1 µM), most hits filed as cytotoxic; 3.4% of 400,000 active; AID 1347076; further: on the % scale 0 is the no-effect control and ±100 the full control effect; nearly all actives have a fitted effect of over 60% in size
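KB-V1, DMEM (no phenol red) + 10% FBS; cpd pin-transferred, titration series; 72 h, 37 degrees C; CellTiter-Glo, luminescence. Data normalized, curve-fit.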
SW480 rereplic: DNA re-replication induction in SW480 cells; SW480 DNA re-replication, Hoechst DNA content imaging, 48 h; Potency, µM (titrated, usually from 46.1 µM), inactives show top-dose re-replication activation, hits mostly activators; 1.8% of 340,000 active; AID 624297; further: % of control where 0% means no effect; nearly all actives have a fitted effect of over 55% in size
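Treated cells incubate 48 hr (37 C, 5% CO2), are stained 40 min with Hoechst, and nuclear fluorescence is enumerated; a rise in nuclei with high DNA signal marks re-replication.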
MCF10A rerep: inducers of DNA re-replication in MCF 10A breast cells; 2.9% of 350,000 active; Potency, µM (highest dose often 46.1 µM), without a hit: top-dose activity, positive = re-replication, actives largely listed as activators; MCF 10A DNA re-replication, Hoechst nuclear intensity, 48 h; further: % of control where 0% means no effect; nearly all actives have a fitted effect of over 50% in size
PINK1 expr mod: modulators of PINK1 expression | PINK1 immunofluorescence, high-content cytometry, 24 h | Potency, µM (highest dose often 76.6 µM), inactives show top-dose activation (PINK1 increase), hits mostly activators | 0.2% of 410,000 active | AID 624263; active means well fitted activation curve with a large enough effect; inconclusive means small, poorly fitted or top-dose-only effect; cell line not stated here; further: % of control where 0% means no effect; nearly all actives have a fitted effect of over 65% in size
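Compound titrations (5 concentrations, 24 h) on a stable cell line; DMSO and CCCP controls. Endpoint: fixed-cell PINK1 immunofluorescence with mitochondrial, cell and nuclear markers, scanned by microplate cytometer.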
An asterisk follows results filed as active; i = inactive; ? = inconclusive; nt = no result given; [ ] = remark or other dose. In the library only some 6.7% were active in any assay of this set; here they are far more common. Unless noted, the call rests on the fitted dose curve; in most records, active means well fitted curve in the direction sought with a large enough effect; inconclusive means small, poorly fitted or top-dose-only effect, or another doubt; inactive means no such curve, though single readings can be large; an effect the other way counts as inactive or inconclusive. Potency means the concentration at half of the fitted maximal effect.

SMILES	KB-3-1 tox	KB-V1 cytotox	SW480 rereplic	MCF10A rerep	PINK1 expr mod
CCN=c1scc(C)n1/N=C/c1cc(Br)c(O)c(OC)c1	i	i	7%	21µM*	3%
O=C(Nc1ccc2c(c1)OCO2)c1ccc(N2CCCC2)c([N+](=O)[O-])c1	i	23µM*	11%	11%	-1%
CC(C)(CC1(C)NC(=O)NC1=O)OCc1ccccc1 (stereo not drawn)	i	i	-8%	-3%	0%
O=C(NCCCN1CCOCC1)c1ccc(Cl)c([N+](=O)[O-])c1	i	i	-33%	?	2%
COc1ccc(C(=O)c2[nH]c(N)c(C(=O)NCCc3c[nH]c4ccccc34)c2-c2ccccc2Br)cc1	?	?	nt	nt	6%
CCOc1ccccc1NC(=O)CSc1nc2ccccc2nc1N1CCCC1	i	i	?	15µM*	4%
CCCCCCCCC(=O)N/N=C/c1cccc(Br)c1	i	i	17%	18µM*	nt
CC[N+]1(C)CCC(O)(/C=C/c2ccccc2)C(C(=O)/C=C/c2ccccc2)C1 (stereo not drawn)	?	?	21µM*	?	-6%
Cc1ccc(OC(F)F)c(NC(=O)Nc2cccc(C(F)(F)F)c2)c1	?	?	11µM*	?	?
O=C(NCc1ccc(-c2nc3ccccc3s2)cc1)c1ccco1	i	23µM*	-66%	5%	0%
CCCc1cc(C(=O)N2CCC(n3nccc3NC(=O)c3ccc(OC)cc3)CC2)no1	i	i	18%	0%	1%
CCOC(=O)N1CCc2c(sc3c2c(=O)n(Cc2ccccc2)c(=O)n3CC(=O)Nc2ccc(C)cc2C)C1	nt	nt	nt	nt	1%
Cc1cccc2c1-c1sc(C(=O)NCCCN3CCC(C)CC3)cc1CO2	?	i	29µM*	23µM*	-1%
COc1ccc(NC(=O)CN(Cc2ccccc2)Cc2ccccc2)cc1S(N)(=O)=O	i	21µM*	-100%	-5%	3%
COc1ccc(N2CCN(C(=O)C(CC(C)C)NS(=O)(=O)c3ccc4nc(C)sc4c3)CC2)cc1 (stereo not drawn)	i	i	nt	nt	1%
CC1CC1c1ccc(/C=C(\C#N)C(=O)Nc2ccc(Cl)cc2Cl)o1 (stereo not drawn)	i	?	nt	16µM*	3%
Cc1ccc(OCC(=O)Nc2ccc(S(=O)(=O)Nc3ncccn3)cc2)c(C(C)(C)C)c1	i	i	nt	nt	1%
COC(=O)[C@@]12C[C@@H](CC(=O)NCc3ccc(OC)c(OC)c3)C(=O)N(CCc3ccc(OC)c(OC)c3)C1=CCC(C)(C)C2	i	?	nt	nt	nt
O=C(NCCc1nnc2n1CCN(Cc1cc3ccccc3o1)CC2)c1ccoc1	nt	nt	nt	nt	0%
COc1ccc(-c2cn[nH]c2-c2ccc(OCc3ccccc3)cc2O)cc1	i	i	?	13µM*	-2%
COc1ccc2c(c1)[nH]c(=O)c1sc3ccccc3c12	i	i	3%	13µM*	4%
COC(=O)c1c(NC(=O)/C=C/C(=O)O)sc(C)c1-c1ccc(C(C)C)cc1	21µM*	?	15µM*	3.3µM*	-3%
O=S(=O)(NC1CCCCC1N1CCN(c2ccc(F)cc2)CC1)c1ccccc1 (stereo not drawn)	i	i	3%	26µM*	0%
O=C(NCCc1ccccc1)C(=O)NCC(c1cccnc1)N1CCN(c2ccccc2)CC1 (stereo not drawn)	i	i	nt	nt	-1%
COC(=O)C[C@H]1C=C[C@@H](NC(=O)c2ccncc2)[C@@H](CO)O1	i	i	nt	nt	nt
SMILES	KB-3-1 tox	KB-V1 cytotox	SW480 rereplic	MCF10A rerep	PINK1 expr mod
CCCCNC(=O)C1(C)CCCCN1Cc1ccc(-c2ccccc2)cc1 (stereo not drawn)	i	i	nt	nt	?
CCN(CC)C(=O)c1sc2nc(-c3ccc(OC)cc3)cn2c1C	i	3.7µM*	-1%	0%	0%
CCOC(=O)Nc1ccc2c(c1)N(C(=O)CCN(C)C)c1ccccc1S2	i	?	13%	?	-2%
COc1ccc(CC2S/C(=N/N=C/c3ccccc3O)NC2=O)cc1 (stereo not drawn)	?	i	2.9µM*	23µM*	14%
COc1ccc(N/N=C(/N=Nc2nc(C)cc(=O)[nH]2)c2ccccc2)cc1	6.5µM*	?	?	?	0%
Cc1ccc(S(=O)(=O)C(C#N)c2nc3ccccc3nc2N2CCCC2)cc1 (stereo not drawn)	i	18µM*	7%	?	6%
Cc1ccc(NC(=O)c2c(NC(=O)c3ccc(F)cc3)sc3c2CCCC3)cc1C	i	i	nt	nt	-1%
Cc1c(F)cccc1NC(=O)C1CCCN1S(=O)(=O)c1ccc(F)cc1 (stereo not drawn)	i	i	nt	nt	3%
O=C(Nc1ccccc1Cl)c1cc(C2CCCN(C(=O)c3ccccc3)C2)on1 (stereo not drawn)	i	i	nt	nt	0%
CN(C)S(=O)(=O)c1ccc2[nH]cc(/C=C/c3nc4ccccc4c(=O)n3-c3ccccc3)c2c1	i	?	3.3µM*	?	11µM*
CCOC(=O)C1=C(C)N(c2ccc(OCC)cc2)C(=O)/C1=C\c1ccco1	i	i	17%	16µM*	6%
c1csc(CNc2ncncc2-c2ccc3c(c2)OCO3)c1	nt	nt	nt	nt	8%
CC(C)(C)NC(=S)Nc1ccc(Nc2ccccc2)cc1	?	16µM*	14%	-4%	9%[38.3 µM]
O=C(Nc1ccncc1)c1cn(-c2ccccc2)nc1-c1cccs1	i	?	4%	?	14%
CN(CC(=O)Nc1ccc(Cl)cc1)C(=O)C1CCCC1	i	i	1%	-18%	2%
C=CCOc1c(Br)cc(C2C3=C(CCCC3=O)N(C)C3=C2C(=O)CCC3)cc1OCC	i	i	23µM*	-3%	2%
CCCN(C(=O)c1cc(S(=O)(=O)N2CCN(CC)CC2)ccc1Cl)C1CCS(=O)(=O)C1 (stereo not drawn)	i	i	-4%	-5%	4%
FC(F)(F)c1nnc2c(Sc3ccccc3)nc3ccc(Cl)cc3n12	?	?	?	12µM*	-6%
Nc1nc(SCc2ccccc2)c2[nH]cnc2n1	i	i	57%	1%	1%
COC(=O)c1ccccc1NC(=O)C1=C(C)C(=O)OC12CCC(C)CC2 (stereo not drawn)	nt	nt	nt	nt	-1%
COc1nc(N2CCCCCC2)nc(N2CCCCCC2)n1	?	15µM*	19%	18µM*	?

Assay outcomes deposited in PubChem BioAssay by National Center for Advancing Translational Sciences (NCATS).
